Assay outcomes: PubChem, National Center for Advancing Translational Sciences (NCATS)
IL1B secr inh – inflammasome signaling inhibition, IL-1 beta readout. activity change, % at 57.5 µM. 4.7% of 360,000 active. THP-1 LPS/ATP IL-1B secretion, AlphaLISA, 16 h; hits give low values; in the data active = activity change below about -50%; inconclusive = mostly about -30% to -49%
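Secreted IL-1B measured by AlphaLISA bead assay after 16 h compound exposure of THP-1 cells; compounds (final up to 57.5 uM) added 1 h before LPS (250 ng/mL) and ATP (1.25 mM) stimulation; lower signal means less secretion.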
HT1080-NT tox – kills 2HG-producing HT-1080-NT fibrosarcoma cells; HT-1080-NT fibrosarcoma viability, CellTiter-Glo ATP luminescence, 48 h; Potency, µM (top dose mostly 46.1 µM), for inactives: at the highest dose activity, negative = less viability, actives largely listed as cytotoxic; 1.6% of 360,000 active;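 also: NT is the 2HG producing partner of a matched IDH1 knockdown line; potency is read from the fitted curve at half-maximal effect; 0% = DMSO-treated cells and -100% = media-only wells without cells; nearly all actives have a fitted effect of over 55% in size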
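HT-1080-NT; 750 cells/well; 5% FBS RPMI; 48 h compound, 37 degrees C; CellTiter-Glo luminescence; curve fitting and curve-class assignment.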
TDP1 cell noCPT – qHTS for Inhibitors of human tyrosyl-DNA phosphodiesterase 1 (TDP1): qHTS in cells in absence of CPT; DT40 Tdp1-/- hTDP1 cells, no CPT, ATP luminescence, 48 h; Potency, µM (top dose mostly 46.2 µM), inactives show at the top dose activity change, negative = growth inhibition, most hits filed as inhibitors; 15% of 420,000 active; also: potency is read from the fitted curve at half-maximal effect; nearly all actives have a fitted effect of over 55% in size
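DT40 Tdp1-/-;hTDP1 cells, no CPT (DMSO vehicle only), 400 cells/well; compounds pin-transferred; ≥48 hr, 37 °C; CellTiter-Glo 30 min RT dark, luminescence read.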
HT1080 IDH1KD tx – HT-1080 IDH1 knockdown cell toxicity (counter line) | Potency, µM (highest dose often 46.1 µM), without a hit: at the highest dose activity, negative = toxicity, hits mostly cytotoxic | AID 686971 | HT-1080 IDH1 knockdown viability, ATP luminescence, 48 h | 2% of 360,000 active;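 also: potency is read from the fitted curve at half-maximal effect; 0% = DMSO wells and -100% = cell-free medium wells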
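After a 2 h attachment period, IDH1KD HT-1080 cells took pin-transferred compound for 48 h at 37 °C; ATP-based luminescence after 10 min room-temperature reagent incubation reported viability.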
DT40 TDP1 CPT – DT40-hTDP1 cell growth loss with CPT. chicken DT40 Tdp1-/-;hTDP1 cells + 20 nM CPT, ATP luminescence, 48 h. 12% of 420,000 active. AID 686979. Potency, µM (titrated, usually from 46.2 µM), without a hit: at the top dose activity change, negative = growth inhibition, most hits filed as inhibitors; also: potency is read from the fitted curve at half-maximal effect; nearly all actives have a fitted effect of over 55% in size
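Cell growth measured by CellTiter-Glo luminescence after a minimum 48 h, 37 C compound exposure with 20 nM CPT in Tdp1-knockout DT40 cells stably expressing hTDP1, seeded 400/well; qHTS titration format.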
* marks the source's active call; other numbers are inactive results; u = inconclusive; x = no result shown; [ ] = another dose, or the depositor's remark. Rows were chosen to be rich in hits. Some 19% of all compounds tested hit in one or more screens of this group. Unless noted, calls follow the shape of the dose curve; as a rule, active = well fitted curve in the direction sought with a large enough effect; inconclusive = small, poorly fitted or top-dose-only effect, or another doubt; inactive = no such curve, though single readings can be large; an effect the other way counts as inactive or inconclusive. Unless noted, % is scaled to controls: 0 for no effect and ±100 for the full control effect.

SMILES	IL1B secr inh	HT1080-NT tox	TDP1 cell noCPT	HT1080 IDH1KD tx	DT40 TDP1 CPT
COc1ccc(N(CC(=O)Nc2ccc(C)c(F)c2)S(=O)(=O)c2c(C)noc2C)cc1	22.3	-14.8%	-2.2%	-21.0%	u
COc1cccc(Nc2nc3ccc(OC)cc3s2)c1	-172.3*	-3.1%	u	-19.2%	-23.6%
COc1ccc2c(c1)-c1nc(NC(=O)c3ccco3)sc1CC2	-5.7	9.7%	14.6µM*	8.9%	u
OC(c1cccc(Cl)c1)c1nc(-c2cccc3cccnc23)cs1 (stereo not drawn)	-2.0	17.7%	-27.4%	1.9%	u
CCc1ccc(-n2c(SCC(=O)c3ccc4c(c3)NC(=O)CO4)nc3ccccc3c2=O)cc1	53.2	0.4%	20.6µM*	7.6%	u
CCN(C(=O)C1CCC(CNS(=O)(=O)c2cccc3nsnc23)CC1)c1ccccc1 (stereo not drawn)	x	x	23.1µM*	x	u
COc1cc(C)c(N(C(C)=O)c2ccccc2)c(C)c1	4.6	0.9%	-29.6%	1.1%[9.24 µM]	-13.3%
CCOc1ccc(-n2cc(-c3ccccc3)c3c(=O)[nH]cnc32)cc1	-66.7*	-22.6%	u	-22.7%	-5.6%
COC(=O)c1noc(C)c1-c1ccnn1C(=O)c1ccc(C)cc1	-9.9	6.8%	7.3%	17.6%	0.3%
COc1ccccc1NS(=O)(=O)c1cccc(C(=O)NCC(c2ccc(F)cc2)N2CCOCC2)c1 (stereo not drawn)	-4.7	3.2%	u	5.1%	u
Nc1nc2c(c(=O)[nH]1)C(c1cccc3ccccc13)C1=C(N2)c2ccccc2C1=O (stereo not drawn)	u	-25.0%	-24.2%	u	u
C/C(=N\Nc1cc(C)nc(-c2ccccc2)n1)c1cccc([N+](=O)[O-])c1	-28.6	1.4%	u	-10.4%	20.6µM*
CN1C(=O)C(=O)/C(=C(/O)c2ccc(Br)cc2)C1c1ccc(F)cc1 (stereo not drawn)	9.9	-5.5%	6.0%	0.9%	-2.6%
COc1ccc(NC(=O)N2CCCC3(CCN(S(C)(=O)=O)CC3)C2)cc1	x	x	-11.2%	x	2.9%
COc1cc(/C=C(\C#N)c2ccccn2)ccc1OCc1ccccc1Cl	-21.4	1.7%	u	3.7%	14.6µM*
CCc1nn2c(=O)cc(COC(=O)c3ccco3)nc2s1	x	x	-9.0%	x	-12.7%
O=C(Cn1ccc2cc(S(=O)(=O)N3CCCCCC3)ccc21)NCCc1ccc(Cl)cc1	x	x	18.4µM*	x	16.4µM*
N#CCC(=O)N/N=C/c1c(-c2ccccc2)n(-c2ccccc2)c2ccccc12	-9.6	-8.2%	20.6µM*	-6.1%	u
Cc1ccsc1C1NC(=O)c2ccccc2N1 (stereo not drawn)	34.1	-29.9%	u	u	u
O=C(NCCOc1ccccc1)c1ccccc1SCC(=O)N1CCCC1	16.7	6.5%	-18.4%	10.1%	-3.7%
COc1ccccc1-n1c(SCC(=O)N2CCc3ccccc32)nc2c(c1=O)SCC2	-16.5	-25.8%	7.31µM*	-18.4%	9.2µM*
CCCc1c(C(=O)N/N=C(\C)c2ccc(O)cc2)nnn1-c1nonc1N	u	5.1%	-0.1%	1.9%	-20.3%
CC(c1ccccc1)N1CCN(C(=O)CCl)CC1 (stereo not drawn)	-78.8*	u	18.4µM*	3.7%	11.6µM*
O=C(NNC(=S)Nc1ccc(F)c(Cl)c1)C1CC1	3.2	3.2%	8.9%	8.8%	43.0%
CCOC1=C2[C@@H](CN(S(=O)(=O)c3ccc(C)cc3)[C@H]2c2cccc3ccccc23)[C@H]2C(=O)N(C)C(=O)[C@H]2C1	-22.8	0.0%	-1.2%	-0.5%	5.9%
SMILES	IL1B secr inh	HT1080-NT tox	TDP1 cell noCPT	HT1080 IDH1KD tx	DT40 TDP1 CPT
O=C1C=C(c2ccc(OC(F)(F)F)cc2)C[C@@H](c2ccc(F)cc2)C1	-30.0	-2.1%	u	0.3%	u
CC(=O)Nc1ccc(C(=O)Nc2ccc3c(c2)N(C2CCCC2)C(=O)c2ccccc2S3)cc1	x	x	16.4µM*	x	20.6µM*
CCN(CC)C(=O)C1=C(C)N(Cc2ccc(F)cc2)C(=O)C(CC(=O)NCc2cccs2)C1 (stereo not drawn)	u	0.9%	-8.5%	5.1%	-5.8%
O=C(CN1C(=O)CCSc2ccccc21)NC1CCCCC1	0.8	-1.6%	-22.5%	1.8%	-9.7%
CCOC(=O)CSc1nc2c([nH]c3ccccc32)c(=O)n1-c1ccc(OC)cc1	x	x	u	x	-20.0%
Cc1c(NC(=O)c2ccc(C(C)(C)C)cc2)cccc1[N+](=O)[O-]	-51.7*	0.2%	20.6µM*	-24.5%	16.4µM*
CS/C(=N\S(=O)(=O)c1cccs1)Nc1cccc(Cl)c1C	0.0	-4.3%	u	-11.2%	14.6µM*
Cc1onc(-c2ccccc2)c1-c1ccnn1S(=O)(=O)c1ccc(Cl)cc1	x	-5.6%	-28.3%	-24.9%	-3.6%
CCOc1ccc(Br)cc1C1=NN(C(C)=O)C(c2ccc([N+](=O)[O-])s2)O1 (stereo not drawn)	-26.1	23.1µM*	8.2µM*	u	18.4µM*
COc1ccc(OC)c(-c2noc(CSc3nnc(Cc4ccccc4)n3-c3cccc(C)c3)n2)c1	x	x	23.1µM*	x	18.4µM*
CCC(=O)Nc1ccccc1N1CCN(c2ccc(F)cc2)CC1	-25.7	-0.7%	u	5.7%	20.6µM*
CC(C)c1ccc(NC(=O)C2CCCN(S(=O)(=O)c3cccc4cccnc34)C2)cc1 (stereo not drawn)	x	x	16.4µM*	x	16.4µM*
CCOc1cc(/C=C2\CCC/C(=C\c3cc(Cl)c(O)c(OCC)c3)C2=O)cc(Cl)c1O	-99.8*	7.31µM*	6.51µM*	5.8µM*	u
C=CCSc1n[nH]c(-c2ccc(OCCC)cc2)n1	-3.5	7.08µM*	16.4µM*	8.91µM*	29.1µM*
Cn1ccc2c(N3CCC3)cc3c(c21)C1CCC3O1 (stereo not drawn)	5.7	4.8%	u	8.1%	-11.5%
S=C(NCCc1ccccn1)Nc1ccc(Cl)cc1	-2.2	13.4%	18.4µM*	17.9%	18.4µM*
O=C(NN=c1c(=O)c2ccccc2c1=O)c1ccccc1	u	11.6%	17.8µM*	0.4%	18.4µM*
COc1cc(OC)c(N(C)S(=O)(=O)c2cccc(C(=O)OCC(=O)c3c[nH]c4ccccc34)c2)cc1Cl	13.2	-20.3%	23.1µM*	u	u
